This is a sample that favours compounds with a hit; in the whole collection about 0.78% have one here.
SARS 3CLpro inh – SARS-CoV 3CLpro protease inhibition; P0C6X7; recombinant SARS-CoV 3CLpro, quenched FRET peptide cleavage; inhibition, % at 6 µM; actives 0.14% (n = 290,000); in the data active = inhibition above about 12%
PriA SSB inh – inhibitors of Klebsiella pneumoniae PriA binding to SSB C-terminal tail. inhibition, % at 33 µM. AlphaScreen SSBct-PriA binding, biotinylated peptide. actives 0.6% (n = 430,000); in the data active = inhibition mostly above about 37%, no sharp cut-off; inactive = mostly below about 20%;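 note: plate controls were negative control peptide for no effect and reference peptide for full effect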
BJeLR viability – BJeLR cell viability loss. BJeLR (HRASV12) viability, CellTiter-Glo ATP luminescence, 48 h. inhibition, % (test concentration not listed). actives 0.17% (n = 300,000). AID 1554; in the data active = inhibition above about 50%
Starred values were filed as active, the others as inactive; . = not tested or not shown; ! = not confirmed by another sample.

SMILES	SARS 3CLpro inh	PriA SSB inh	BJeLR viability
CCc1cccc2sc(N(CCCN3CCOCC3)C(=O)c3ccc4c(c3)OCCO4)nc12	.	28.0*	.
COc1ccc(/C=C/C(=O)c2cc(F)ccc2OC(=O)c2ccccc2C)cc1OC	3.0	12.1	77.3*
O=C(Oc1c(CN2CCOCC2)cc(Cl)c2cccnc12)c1ccc(F)cc1	2.8	87.7*	16.7
O=C(O)CCn1cnc2c(cnn2-c2ccccc2)c1=O	.	-5.0	.
CCOC(=O)c1c(NC(=O)CSc2cc(C)c3ccccc3n2)sc2c1CCCCC2	.	1.0	.
O=C(Nc1ccc2c(c1)OCO2)c1ccc(=O)n(Cc2cccc(F)c2)n1	.	17.0*	.
S=C1NC(c2ccccc2)=CC(c2ccccc2)N1 (stereo unspecified)	-0.6	-3.7	6.1
COCCn1cc(NC(=O)Nc2cc(C)ccc2OC)c2ccccc21	.	37.0*	.
O=C(CCOc1ccccc1)Nc1ccccc1[N+](=O)[O-]	0.7	18.3	7.7
CCOc1ccccc1NS(=O)(=O)c1c[nH]c(=O)[nH]c1=O	.	6.0	.
CC(=O)Nc1ccc(NC(=O)C(C)OC(=O)CCC2CCCCC2)cc1 (stereo unspecified)	1.4	-4.8	7.4
O=C(NCCCn1ccnc1)Nc1cccc(Cl)c1	0.2	74.2*	-8.5
Cc1cc(C)n(-c2nc3ccccc3c3nc(C)nn23)n1	-2.9	104.2*	-8.3
CCC(=O)NCCN1CCn2cc(OC)c(=O)cc2C1=O	.	-21.0	.
CCCN1CCCc2cc(CCNC(=O)C(=O)Nc3ccc(OC)c(OC)c3)ccc21	.	44.0	.
C[C@@]12C(=O)N(c3cccc(F)c3)C(=O)N1[C@H](c1ccc(Cl)cc1)[C@@H]1C(=O)N(C3CCCCC3)C(=O)[C@@H]12	.	-10.3	0.5
O=C(NCCCn1ccnc1)/C(=C\c1ccco1)NC(=O)c1ccco1	-2.4	-6.6	3.3
CC1Cc2ccccc2N1C(=O)c1csc(NC(=O)Nc2ccccc2)n1 (stereo unspecified)	.	9.0	.
COc1cc(C(=O)Nc2ccc(Nc3ccccc3)cc2)cc(OC)c1OC	2.8	43.1*	-5.5
O=C(NCc1cccnc1)NC(=O)c1ccccc1	.	4.0	.
O=C(/C=C/c1cc(Br)ccc1O)c1ccco1	-2.0	2.2	-4.4
CSCCC(C(=O)O)N1C(=O)/C(=C/c2ccc[nH]2)SC1=S (stereo unspecified)	.	7.0	.
N#Cc1nc(-c2ccccc2F)oc1N1CCCCCC1	.	86.2*	.
O=C(Cc1ccc(Cl)cc1)NCC(c1ccsc1)N1CCc2ccccc2C1 (stereo unspecified)	.	2.0	.
Cc1nsc(C(=O)NCc2ccco2)n1	.	-5.0	.
SMILES	SARS 3CLpro inh	PriA SSB inh	BJeLR viability
COc1ccc2ccccc2c1C1C=C(c2ccccc2)NC(=S)N1 (stereo unspecified)	.	36.0*	.
NNC(=O)c1nc[nH]c1C(=O)Nc1ccccn1	-0.1	59.0*!	10.3
Cc1ccc2nc(SC3CCCC3)nc(=O)n2c1	.	-10.0	.
O=C(Nc1ccc(N2CCCCC2)cc1)c1ccc([N+](=O)[O-])o1	0.9	-0.7	1.2
O=C(CCCc1cccs1)NCCc1c[nH]c2ccccc12	3.6	46.5*	9.0
O=[N+]([O-])c1cccnc1SCc1ccccc1	1.2	48.2*	-5.4
Cc1nnsc1C(=O)Nc1nc(-c2ccccn2)cs1	.	135.5*	.
CCC1=Nc2cc(C(=O)NCCN3CCOCC3)ccc2Sc2ccc(C)cc21	-2.5	5.9	10.1
COc1cc2c(cc1O)CC1c3c(cc(O)c(OC)c3-2)CCN1C (stereo unspecified)	-4.2	33.1	7.2
O=C(CN1CCOC1=O)N1CCCC(Cc2nc(C3CC3)no2)C1 (stereo unspecified)	.	-19.0	.
COc1cccc(C(=O)Nc2cc(C)nn2-c2nc3c(cnn3-c3ccc(C)cc3)c(=O)[nH]2)c1OC	.	3.0	.
Cn1cccc1C(C#N)N1CCOCC1 (stereo unspecified)	.	18.0	.
COc1cccc(C(=O)N(CCCN2CCOCC2)c2nc3c(Cl)cccc3s2)c1OC	.	24.0	.
Cc1ccc(NC(=S)NN=Cc2c(Cl)cccc2Cl)c(C)c1	.	10.4	.
CC(=O)N1CCN(C2=NC(=O)/C(=C\c3ccc(-c4ccc(Cl)c(Cl)c4)o3)S2)CC1	.	-5.0	.
CCc1c(C)c(C#N)c2nc3ccccc3n2c1Cl	4.3	.	128.5*
Cc1cccc(NC(=O)Nc2ccc(CN3CCN(c4ccccn4)CC3)cc2)c1	.	41.0*	.
CC(=O)c1cccc(C#Cc2ccccc2)c1	.	-84.0	.
CC(C)S(=O)(=O)c1ccc(CC(=O)N2C3CCC2COC3)cc1	.	10.0	.
COc1ccccc1-c1ccc(=O)n(CC(=O)N2CCN(c3ccc(-c4ccccn4)nn3)CC2)n1	.	104.0*	.
Cc1ccc(C(=O)Nc2nc(-c3ccccn3)cs2)s1	.	46.7*	.
CCCCCCCCCCCCCCCC(=O)NCCc1c[nH]c2ccccc12	-6.9	-13.4	5.7
CSc1ccc2c(c1)N(CCC1CCCCN1C)c1ccccc1S2 (stereo unspecified)	2.2	40.1*	8.4
O=C(Nc1ccccc1)C(=O)Nc1nc(-c2ccccn2)cs1	.	35.0	.
O=C(c1ccc(Br)cc1)c1ccc(N2CCOCC2)c([N+](=O)[O-])c1	.	81.8*	.
SMILES	SARS 3CLpro inh	PriA SSB inh	BJeLR viability
CSc1cccc(C(=O)N(CCn2cccn2)c2nc3c(Cl)cccc3s2)c1	.	-9.0	.
COc1ccc(OC)c2sc(NNC(=O)c3ccc(S(=O)(=O)N(C)C)cc3)nc12	.	42.0*	.
CCc1c(C)nc2n(c1=O)CC(C(=O)Nc1cc(C(C)(C)C)no1)CS2 (stereo unspecified)	.	3.0	.
COC(=O)c1cc(OC)c(OC)cc1NC(=O)c1ccc2c(c1)OCCO2	.	-3.0	.
CSc1ccccc1CN1CCC(CNC(=O)C(=O)Nc2cccc(N3CCCC3=O)c2)CC1	.	-24.0	.
COc1ccc(OCCn2cnc(Cl)c2Cl)cc1	2.9	27.0	-10.2
CCOc1ccc(S(=O)(=O)Nc2ccc(Nc3ccc(-n4cccn4)nn3)cc2)cc1	.	70.0*	.
COc1cc2sc3ccc(C#Cc4ccccn4)cc3c(=O)c2cc1OC	.	6.5	-0.7
O=C(COc1ccc(Cl)cc1Cl)N1CCc2ncncc2C1	.	-5.0	.
CC(C)(C)c1ccc(-n2ncc3c2CCCC3NC(=O)c2ccncc2)cc1 (stereo unspecified)	2.4	-10.4	19.9
COc1ccc2nc3cccc(OC)c3nc2c1	-12.7	9.8	1.9
COc1ccc(NC(=O)c2cc(=O)c(OC)co2)cc1Cl	.	-10.0	.
O=S(=O)(c1ccc(NC(=S)NCc2cccnc2)cc1)N1CCCCC1	-5.0	-8.0	62.3*
Cc1ccc(C(=O)CC(=O)c2ccccc2)cc1	-1.6	-125.1	-3.5
O=C(NCC1CCN(Cc2cccs2)CC1)c1ccc2c(c1)OCO2	.	-12.0	.
O=[N+]([O-])c1ccccc1Nc1ccccc1	3.6	69.9*	1.3
CC(C)[C@@H]1NC(=O)c2cc([N+](=O)[O-])cc(I)c2NCC[C@@H](C(N)=O)NC(=O)[C@H](CO)NC1=O	-3.4	.	.
O=c1[nH]c(-c2ccccn2)nc2ccccc12	-4.4	42.0*	1.2
O=C(Nc1nc(-c2ccccn2)cs1)c1ccc(S(=O)(=O)N2CCCCC2)cc1	4.6	.	11.6
Cc1ccc(S(=O)(=O)N2CCC(C(=O)OCCOc3cccc(C)c3)CC2)cc1	.	-16.0	.
O=C(Nc1c(C(=O)Nc2ccccc2F)oc2ccccc12)c1ccc(Br)o1	.	-1.0	.

Screening results: PubChem BioAssay, several laboratories
